The record followed here is PubChem BioAssay (EPA / NIEHS).

Usually AC50 stands for the concentration giving half of the maximal activity seen.

Each structure is given as a SMILES string. The source holds several records for some structures; these can differ, active in one and inactive in another. Activity calls are given as the source filed them. Rule for the calls: active = hit-call score of the fitted dose curve at least 0.9, where 1 is the maximum; inactive = score below 0.9.

Read-out in test [1]: Vascular cell adhesion molecule 1 (VCAM1), VCAM1 (gene 7412)
In words: BSK_4H_VCAM1: BioMAP Diversity Plus: 4H Assay for Vascular cell adhesion molecule 1 (VCAM1) Biomarker Activity (AID 2283033).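 For outcome: cell-surface VCAM-1 protein measured by ELISA.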 The note with it: primary human endothelial cells (HUVEC); actives raise or lower the signal. In a few lines: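 Primary human umbilical vein endothelial cells were exposed to chemicals for 24 h, after which VCAM-1 was quantified by ELISA. Responses were fitted bidirectionally against DMSO as negative control and activity baseline.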

Read-out in test [2]: Interferon-gamma inducible Protein 10 (IP10), CXCL10 (gene 3627)
The test is described as follows: BSK_BE3C_IP10: BioMAP Diversity Plus: BE3C Assay for Interferon-gamma inducible Protein 10 (IP10) Biomarker Activity (AID 2283034). Particulars: primary human bronchial epithelial cells; actives raise or lower the signal. In a few lines: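 Human primary bronchial epithelial cells were exposed to chemicals for 24 hours, after which IP-10 levels were measured by ELISA. Data were fitted bidirectionally against DMSO, which served as the negative control and activity baseline.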

Read-out in test [3]: Monokine induced gamma interferon (MIG), CXCL9 (gene 4283)
In words: BSK_BE3C_MIG: BioMAP Diversity Plus: BE3C Assay for Monokine induced gamma interferon (MIG) Biomarker Activity (AID 2283035).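 For outcome: MIG protein measured by ELISA in BE3C cultures after 24 h of dosing.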 The note with it: primary human bronchial epithelial cells; actives raise or lower the signal. In a few lines:
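ELISA read-out of MIG in human lung bronchial epithelial primary cultures, 24 h post-dosing. Bidirectional curve fit vs DMSO baseline.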

Read-out in test [4]: Transforming growth factor beta 1 (TGFb1), TGFB1 (gene 7040)
In words: BSK_BE3C_TGFb1: BioMAP Diversity Plus: BE3C Assay for Transforming growth factor beta 1 (TGFb1) Biomarker Activity (AID 2283036). The note with it: primary human bronchial epithelial cells; actives raise or lower the signal. In a few lines: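 Human primary bronchial epithelial cells (BE3C system) were dosed with chemical and TGF-b1 levels measured by ELISA at 24 h. Activity was fitted bidirectionally relative to DMSO negative control as baseline.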

Read-out in test [5]: Plasminogen activator inhibitor-1 (PAI1), SERPINE1 (gene 5054)
The test is described as follows: BSK_BE3C_PAI1: BioMAP Diversity Plus: BE3C Assay for Plasminogen activator inhibitor-1 (PAI1) Biomarker Activity (AID 2283037). The note with it: primary human bronchial epithelial cells; actives raise or lower the signal. Put shortly: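 Human primary bronchial epithelial cells were exposed to chemical for 24 h, then PAI-1 was quantified by ELISA. Activity was fitted bidirectionally relative to the DMSO negative control baseline.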

Read-out in test [6]: urokinase plasminogen activator (uPA), PLAU (gene 5328)
The test is described as follows: BSK_BE3C_uPA: BioMAP Diversity Plus: BE3C Assay for urokinase plasminogen activator (uPA) Biomarker Activity (AID 2283038).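 For outcome: uPA protein level quantified by ELISA in cell cultures; uPA read one day after compound addition.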 Particulars: primary human bronchial epithelial cells; actives raise or lower the signal. In a few lines: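 Bronchial epithelial cells (human, primary); chemical 24 h; uPA by ELISA; bidirectional fit vs DMSO. SRB (0.1%, after 10% TCA fixation, 560 nm) in parallel cultures for cytotoxicity.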

Read-out in test [7]: Urokinase-type plasminogen activator receptor (uPAR), PLAUR (gene 5329)
The test is described as follows: BSK_BE3C_uPAR: BioMAP Diversity Plus: BE3C Assay for Urokinase-type plasminogen activator receptor (uPAR) Biomarker Activity (AID 2283039).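 For outcome: cells exposed to compound for one day before measurement.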 Particulars: primary human bronchial epithelial cells; actives raise or lower the signal. In a few lines: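 Primary human bronchial epithelial cells were dosed with chemical and harvested 24 h later; uPAR was quantified by ELISA. Activity was fitted bidirectionally against DMSO as negative control and baseline.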

Read-out in test [8]: Interleukin-6 (IL6), IL6 (gene 3569)
The test is described as follows: BSK_CASM3C_IL6: BioMAP Diversity Plus: CASM3C Assay for Interleukin-6 (IL6) Biomarker Activity for (AID 2283040). The note with it: primary human coronary artery smooth muscle cells; actives raise or lower the signal.

Read-out in test [9]: Tissue plasminogen activator (tPA), PLAT (gene 5327)
The test is described as follows: BSK_BE3C_tPA: BioMAP Diversity Plus: BE3C Assay for Tissue plasminogen activator (tPA) Biomarker Activity (AID 2283041).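 For outcome: tPA level quantified by ELISA one day after compound addition.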 The note with it: primary human bronchial epithelial cells; actives raise or lower the signal. Put shortly:
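Human primary bronchial epithelial cells were dosed with chemical and tPA biomarker levels measured by ELISA 24 hours later. Activity was fitted bidirectionally against DMSO as negative control and baseline.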

Read-out in test [10]: Interleukin-8 (IL8), CXCL8 (gene 3576)
In words: BSK_CASM3C_IL8: BioMAP Diversity Plus: CASM3C Assay for Interleukin-8 (IL8) Biomarker Activity (AID 2283042).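 Note: IL-8 protein level quantified by ELISA.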 The note with it: primary human coronary artery smooth muscle cells; actives raise or lower the signal.

Read-out in test [11]: Human Leukocyte Antigen - DR isotype (HLADR), HLA-DRA (gene 3122)
In words: BSK_CASM3C_HLADR: BioMAP Diversity Plus: CASM3C Assay for Human Leukocyte Antigen - DR isotype (HLADR) Biomarker Activity (AID 2283043).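 Note: cell-surface HLA-DR protein level quantified by ELISA.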 The note with it: primary human coronary artery smooth muscle cells; actives raise or lower the signal.

Read-out in test [12]: Macrophage colony-stimulating factor (MCSF), CSF1 (gene 1435)
In words: BSK_CASM3C_MCSF: BioMAP Diversity Plus: CASM3C Assay for Macrophage colony-stimulating factor (MCSF) Biomarker Activity (AID 2283044).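 Note: M-CSF protein amount quantified by ELISA after 24 h exposure.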 Particulars: primary human coronary artery smooth muscle cells; actives raise or lower the signal.

Read-out in test [13]: Low-density lipoprotein receptor (LDLR), LDLR (gene 3949)
The test is described as follows: BSK_CASM3C_LDLR: BioMAP Diversity Plus: CASM3C Assay for Low-density lipoprotein receptor (LDLR) Biomarker Activity (AID 2283045).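 Note: LDLR protein level on the cell surface quantified by ELISA.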 Particulars: primary human coronary artery smooth muscle cells; actives raise or lower the signal.

Read-out in test [14]: Monocyte Chemoattractant Protein-1 (MCP1), CCL2 (gene 6347)
The test is described as follows: BSK_CASM3C_MCP1: BioMAP Diversity Plus: CASM3C Assay for Monocyte Chemoattractant Protein-1 (MCP1) Biomarker Activity (AID 2283046).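 Note: MCP-1 level quantified by ELISA 24 h after dosing.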 Particulars: primary human coronary artery smooth muscle cells; actives raise or lower the signal.

Test [15] can be described thus: BSK_CASM3C_Proliferation: Cell Proliferation Assessment in the BioMAP Diversity Plus: CASM3C Assay (AID 2283047).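 Note: sulforhodamine B total protein stain as relative cell number at 560 nm; sub-confluent cells exposed 48 h before staining; fitted both ways against DMSO so gain or loss of cell number.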 Particulars: primary human coronary artery smooth muscle cells.
Read-out in test [16]: Monokine induced gamma interferon (MIG), CXCL9 (gene 4283)
In words: BSK_CASM3C_MIG: BioMAP Diversity Plus: CASM3C Assay for Monokine induced gamma interferon (MIG) Biomarker Activity (AID 2283048). The note with it: primary human coronary artery smooth muscle cells; actives raise or lower the signal.

Read-out in test [17]: serum amyloid A (SAA), SAA1 (gene 6288)
The test is described as follows: BSK_CASM3C_SAA: BioMAP Diversity Plus: CASM3C Assay for serum amyloid A (SAA) Biomarker Activity (AID 2283049).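 Note: SAA protein level quantified by ELISA.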 The note with it: primary human coronary artery smooth muscle cells; actives raise or lower the signal.

Test [18] is described as follows: BSK_CASM3C_SRB: Viability Assessment in the BioMAP Diversity Plus: CASM3C Assay (AID 2283050).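 Note: total protein by SRB staining as cytotoxicity measure in parallel cultures.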 Particulars: primary human coronary artery smooth muscle cells.
Read-out in test [19]: Thrombomodulin, THBD (gene 7056)
The test is described as follows: BSK_CASM3C_Thrombomodulin: BioMAP Diversity Plus: CASM3C Assay for Thrombomodulin Biomarker Activity (AID 2283051).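 Note: thrombomodulin protein level measured by ELISA 24 h after dosing.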 Particulars: primary human coronary artery smooth muscle cells; actives raise or lower the signal.

Read-out in test [20]: Tissue Factor, F3 (gene 2152)
The test is described as follows: BSK_CASM3C_TissueFactor: BioMAP Diversity Plus: CASM3C Assay for Tissue Factor Biomarker Activity (AID 2283052).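 Note: cell surface tissue factor protein level read by ELISA.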 The note with it: primary human coronary artery smooth muscle cells; actives raise or lower the signal.

In the case of `CS(=O)(=O)OCCCCOS(C)(=O)=O`, the result in [1], in test [2], in [3], in test [4], in test [5] and in test [6] was inactive. Also, the result in test [7], in [8], in test [9], in [10], in [11] and in test [12] was inactive. The outcome in test [13], in test [14], in test [15], in test [16], in test [17] and in [18] was inactive. In addition, the outcome in [19] and in test [20] was inactive.

Take `CN(C)C(=O)Nc1ccc(Oc2ccc(Cl)cc2)cc1`: the outcome in test [1], in test [2], in test [3], in [5], in [6] and in test [7] was inactive. In addition, the result in test [10], in test [11], in test [12], in test [13], in test [14] and in [15] was inactive. Besides, the result in [16], in [17], in [18], in [19] and in test [20] was inactive. For the same compound, the results for the AC50 in [4], in [8] and in test [9] were 3.97 µM (active), 0.0427 µM (active) and 4.19 µM (active), respectively.

For the compound `C=CC(C)(O)CCC=C(C)C` (centres undefined), the outcome in [1], in test [2], in test [3], in test [5], in test [6] and in test [7] was inactive. Moreover, the result in test [8], in [9], in [10], in [11], in test [12] and in test [13] was inactive. Also, the outcome in test [14], in [15], in test [16], in test [17], in test [18] and in test [19] was inactive. Besides, the outcome in test [20] was inactive. The concentration at half-maximal activity (AC50) in test [15] was 4.81 µM (active).

On to `C1=CC2C3C=CC(C3)C2C1` (centres undefined), for which the outcome in test [1], in test [2], in test [3], in test [4], in [5] and in test [6] was inactive. Besides, the outcome in test [7], in [8], in test [9], in [10], in [11] and in test [12] was inactive. Further, the outcome in test [13], in test [14], in [15], in [16], in [17] and in [18] was inactive. Further, the outcome in test [19] and in test [20] was inactive.

In the case of `CCC(C)c1cc([N+](=O)[O-])cc([N+](=O)[O-])c1OC(=O)OC(C)C` (centres undefined), the AC50 in test [1] is 8.04 µM (active); in test [2] it was 11 µM (active); in test [3], 33 µM (active); in test [4], 13.6 µM (active); in test [5], 20 µM (active); in [6], 33.7 µM (active). The half-maximal activity concentration (AC50) in test [7] is 35 µM (active); in test [8] it was 34.1 µM (active); in [9] it was 13.6 µM (active); in test [10] it was 4.74 µM (active); in test [11] it was 13.7 µM (active); in test [12], 32.7 µM (active). In addition, the concentration at half-maximal activity (AC50) in [13] is 31.8 µM (active); in [14], 32.3 µM (active); in [15], 29.7 µM (active); in [16], 30.7 µM (active); in test [17] it was 34.1 µM (active); in test [18] it was 25.8 µM (active). The results for the AC50 in test [19] and in test [20] were 36.8 µM (active) and 12.1 µM (active), respectively.

Turning to `O=CN1CCOCC1`, the outcome in [1], in [2], in test [3], in [5], in test [6] and in test [7] was inactive. For the same compound, the outcome in test [8], in test [9], in test [10], in test [11], in [12] and in test [13] was inactive. Moreover, the outcome in test [14], in [15], in test [16], in [17], in [18] and in test [19] was inactive. Besides, in test [20], the outcome was inactive.
